The structures appear in SMILES notation. Values joined by “and” are separate entries in the source; they are usually repeats but may differ in a detail not shown here. Identical values can stand only once. Hit rate of the full screen: of about 300,000 compounds, about 37,000 (12%) were called active. What follows is part of a selection rich in actives, with near analogues and random picks from the rest. Values without a mark were called inactive. No stated cut-off is given here; in the data, active means max response mostly above about 13% (no sharp cut-off); inactive means mostly below about 14%.

This test in a line: Cycloheximide Counterscreen for Small Molecule Inhibitors of Shiga Toxin. Further: read at 38.3 µM for the half of the compounds with a filed dose; 0% is about no effect. The conditions noted are these: cell reporter, cycloheximide protein synthesis inhibition counterscreen; active compounds read high.
On to `O=C(Nc1cccnc1)c1cc(Cl)ccc1Cl`, for which the max response is 1.75%. For the molecule `COc1ccc(-c2c3c(=O)n(C)c(=O)n(C)c3cn2-c2cccc(OC)c2)cc1`, the max response is 0.846%. As to `CCn1ccnc1CN(C)C(=O)c1ccc2nc(Cc3ccc(OC)cc3)oc2c1`, the max response is -0.601%.

Regarding `N#Cc1cccc(NC(=O)COC(=O)c2ccccc2C(=O)c2ccc(Cl)c([N+](=O)[O-])c2)c1`, the max response was 3.74%. As to `CCCCN(CC)C(=O)C1CCCN(S(=O)(=O)c2cccc3nsnc23)C1` (stereo not given), the max response was -3.7%. Consider `COc1ccc(/C=N/NC(=O)C(C)N(c2ccc(OC)cc2)S(C)(=O)=O)cc1` (stereo not given), for which the max response was -4.86%. As for `COc1cc(NC(=S)N2CCCC(C)C2)cc(OC)c1OC` (stereo not given), the max response was -2.44%. Turning to `CCOc1c(OC)cccc1C(=O)NCC1(c2ccccc2)CCCC1`, the max response was -2.45%. Then `CCOc1ccc(-n2c(N)c(C(=O)NCC3CCCO3)sc2=S)cc1` (stereo not given), with -1.47%. Take `NS(=O)(=O)c1ccc(NC(=O)COC(=O)c2ccco2)cc1`: the max response is -1.96%. With `COc1ccc(Cl)cc1NC(=O)CN(C)Cc1ccc(OC)c(OC)c1`, the max response is 10.8% (active). With `CC(C)Oc1ccc(CN2CCC(n3nccc3NC(=O)c3cccnc3)CC2)cc1`, the max response is 2.69%.

Turning to `Cc1nc(CNS(=O)(=O)c2cccnc2)cs1`, the max response was -2.9%. For `Cc1ccccc1CNC(=O)CCC(=O)N1Cc2ccccc2Oc2ncccc21` the value was -2.36%; for `Cc1cc(Cl)ccc1NC(=S)N1CCC(C(N)=O)(N2CCCCC2)CC1`, -2.11%. As to `Cc1ccnc(NC(=O)c2ccc(Cl)c([N+](=O)[O-])c2)c1`, the max response is 28.9% (active).

With `CCOC(=O)N1CCN(Cc2nc3cc(NC(C)=O)ccc3n2C)CC1`, the max response is -2.56%.

Regarding `CSc1ccc(CCNC(=O)CS(=O)(=O)Cc2nc(-c3ccccc3F)oc2C)cc1`, the max response was -3.5%. For `O=C(c1cnc(Cl)c(Cl)c1)N1CCN(S(=O)(=O)c2ccc(F)cc2)CC1` the value was -7.24%; for `CCCn1c(=N)n(CC(=O)c2ccc(Cl)c(Cl)c2)c2ccccc21`, -0.499%. For `COc1ccc(Br)cc1C1C2C=CCC(C)C2C(=O)N1Cc1ccccc1` (stereo not given) the value was 2.32%.

Consider `N#Cc1ccccc1NC(=O)COc1c(Br)cc(Br)c2cccnc12`, for which the max response is -3.08%.

Turning to `O=c1[nH]c(CCl)nc2cc(-c3ccc(Cl)cc3)sc12`, the max response was 3.01%. Take `O=C1c2ccccc2C(=O)C1c1ccccc1F`: the max response was -5.87%. Take `COC(=O)C1=C(C)NC(=O)NC1/C=C/c1ccccc1` (stereo not given): the max response is 0.456%. Consider `N#C/C(=C/c1ccc(Cl)cc1)NC(=O)c1ccccc1`, for which the max response was 17.9%.

As to `Cc1ccc(N(C(=O)Cc2cccs2)C(C(=O)NCC2CCCO2)c2ccncc2)cc1` (stereo not given), the max response was 30.3% (active). Regarding `COc1cccc(/C(C)=N/Nc2ncc(Cl)cc2Cl)c1`, the max response is 41.6% (active). Take `C=CCN1CCN(C(=O)CCCc2ccccc2)CC1`: the max response was 1.1%. Then `Cc1ccc(C(=O)NC2CCN(C(=O)Nc3ccc(F)cc3)CC2)cc1`, with -5.94%. As to `CNc1nc(-c2ccccc2)cc(-c2ccccc2)n1`, the max response was -1.91%.

On to `NC(=O)COC(=O)c1ccc2c(c1)C(=O)N(Cc1ccco1)C2=O`, for which the max response is -3.87%. `COc1ccc2c(c1)CCc1c(C(=O)N3CCc4ccccc4C3)noc1-2`: the max response is 30.1% (active).

For `Cc1cc(C)nc(N/N=C/c2c(CO)cnc(C)c2O)n1`, the max response was -2.74%. For the molecule `CSc1ncccc1C(=O)OCC(=O)N1CCOCC1`, the max response was -5.04%. For `CC(C)(C)C1CCC(=NNC(=O)c2cc(-c3ccccc3)n[nH]2)CC1` (stereo not given), the max response is 5.64%. For `CCOCCCNC(=O)c1cc2c(=O)n3ccccc3nc2s1` the value was 30.4% (active). `COc1cc2c(C(=O)N(C)c3cc(Cl)ccc3OC)cn(C)c(=O)c2cc1OC`: the max response is -3.47%. In the case of `Cc1cccc(N(CC(=O)Nc2ccc(-c3nc4ccc(C)cc4s3)cc2)S(C)(=O)=O)c1`, the max response was 43% (active). Turning to `CCc1ccc2nc(Nc3ncc(C(C)=O)c(C)n3)nc(C)c2c1`, the max response was 4.49%.

Take `Cc1ccc(COc2ccc(/C=N/NC(=O)CN3CCCCC3)cc2)cc1`: the max response was 32.7% (active).

On to `O=C(CSc1nnnn1-c1ccc2c(c1)CCC2)Nc1ccc2c(c1)OCCO2`, for which the max response was 22.4% (active). For `Cc1ccc(N2C(=O)C3CC3C2=O)cc1` (stereo not given) the value was -6.06%. For `Cc1cccc(N=Nc2c(O)[nH]c3ccc(F)cc23)c1`, the max response is 49% (active).

For `CN1CCN(c2ccc(NC(=O)c3ccc4c(c3)[nH]c(=O)n4Cc3ccc(F)cc3)cc2)CC1`, the max response was -2.44%. Then `O=C(Cc1cccc2ccccc12)NCCC1=CCCCC1`, with -2.35%; and `O=C(N/C(=C\c1ccc(F)cc1)C(=O)N1CCCCCC1)c1ccccc1`, with -2.25%. On to `Cc1ccc(-c2cc(N)on2)cc1`, for which the max response was 21% (active).

On to `COc1ccc(C2C(C(=O)N3CCN(c4ccc(OC)cc4)CC3)c3ccccc3C(=O)N2C)cc1` (stereo not given), for which the max response is -3.17%. For the molecule `COC(=O)c1ccc(NC(=O)Nc2ccc(C)cc2)cc1`, the max response is 25.1% (active). `COc1cccc(OCc2cc(/C=N/NC(=O)c3nc(Cl)c(Cl)c(N)c3Cl)ccc2OC)c1`: the max response was -1.62%. As to `O=C(Nc1ccc(-c2csc(Nc3cccc(C(F)(F)F)c3)n2)cc1)c1cccc(C(F)(F)F)c1`, the max response was -4.63%. For `O=C(O)CCCc1ccccc1` the value was -4.62% and -1.89%; for `CC(C)n1c(COc2ccccc2)nc2ccccc21`, 2.4%; for `COc1ccc(CCNC(=O)CCc2cn(C)c3ccccc23)c(OC)c1`, 0.538%. With `COc1cc(NC(=O)Nc2ccc(C)cc2)cc([N+](=O)[O-])c1`, the max response is 24%. As for `O=C(NCCSCc1ccccc1)c1ccc(Cl)c(S(=O)(=O)N2CCOCC2)c1`, the max response is -2.82%.

Regarding `Cc1cc(C)nc(N(C#N)CC(=O)Nc2ccccc2)n1`, the max response is -2.23%.

For the molecule `Cc1snc(SCc2c(F)cccc2Cl)c1C#N`, the max response is -2.84%. As for `CCc1ccc(N2CC(O)=C(c3nc4ccccc4c(=O)[nH]3)C2=N)cc1`, the max response was 4.62%.

Regarding `Cc1ccc(SCC(=O)c2cc(C)c(OC(=S)N(C)C)c(C)c2)cc1`, the max response was 26.1% (active). `O=C(CSc1nc2ccccc2[nH]1)N/N=C/C=C\c1ccccc1[N+](=O)[O-]`: the max response was 13.8% (active). Take `Cc1ccc(CSc2nnc(-c3cnccn3)n2C)cc1`: the max response was 10.9% (active). For `O=C(c1ccccc1)c1ccc(C(=O)N2CCN(c3ccccc3)CC2)cc1` the value was 11.3%. On to `COC(=O)c1cn(CC(=O)NCc2cccs2)c2ccccc12`, for which the max response is 68.2% (active). Regarding `Cc1nc2ccc(C(=O)N(C)CC3CCCN(CCc4ccc(Cl)cc4)C3)cc2[nH]1` (stereo not given), the max response was -2.66%. In the case of `O=C(CNC(=O)c1ccc(F)cc1)c1ccccc1`, the max response is 30% (active). In the case of `COc1ccc(NS(=O)(=O)c2cc3c(cc2C)N(C(C)=O)CCO3)cc1`, the max response is -2.57%. As for `CCOC(=O)c1c(-c2ccccc2)oc2ccc(OCC(=O)NN)cc12`, the max response was -3.08%. As for `Fc1cc(F)c2nc(Nc3nc4c(F)cccc4s3)sc2c1`, the max response was 13.2% (active). For `COC(=O)c1cc(OCC(=O)NC2CCCc3ccccc32)cc(C(=O)OC)c1` (stereo not given) the value was 1.41%; for `CC(C)c1ccc(OCC(=O)N2CCN(C)CC2)c(Br)c1`, 11.3% (active).

Turning to `COc1ccc(C(=O)Nc2ccc3c(c2)OCO3)cc1OC`, the max response is 57.2% (active). On to `CC(Nc1nc(C(F)(F)F)nc2ccccc12)c1cccs1` (stereo not given), for which the max response was -5.02%. As to `Cc1cc(NC(=O)COC(=O)COc2ccc(Cl)cc2C)c([N+](=O)[O-])cc1C`, the max response is -1.12%.

Regarding `CCC(C)Sc1nnc(-c2c[nH]c3ccccc23)n1CCOC` (stereo not given), the max response was -2.17%.

Regarding `COc1cc(OC)cc(C(=O)NCC(=O)OCc2csc(-c3ccccc3)n2)c1`, the max response is 20.1% (active). For `COc1ccc(NC(=O)CSc2ncnc3[nH]ncc23)cc1` the value was 1.38%; for `O=C(CCC1CCCN(C(=O)Cc2ccc(F)cc2)C1)N1CCN(c2ccccn2)CC1` (stereo not given), -1.12%. On to `COc1cccc(NC(=O)CSc2nnc(Cc3ccc(OC)c(OC)c3)o2)c1`, for which the max response was -3.54%. On to `CC(C)OCCCNC(=O)CNC(=O)c1cccs1`, for which the max response was -3.03%. Then `O=C(CSc1ccc(-c2cccs2)nn1)Nc1ccccc1F`, with 16.1%; and `CCc1cccc2c(=O)c(C(=O)NCCCOC)c[nH]c12`, with -0.768%; and `Oc1ccc(-n2nnnc2SCc2c(F)cccc2Cl)cc1`, with -2.8%. Turning to `Cc1ccc2c(C)c(C(=O)N3CCC(N4CCC(C(=O)NC5CC5)CC4)CC3)oc2c1`, the max response was 0.384%.

With `CCc1ccccc1NC(=O)c1ccc2c(c1)CCN2S(C)(=O)=O`, the max response was -1.1%. For `CC1CCN(CCCNC(=O)CN2C(=O)CSc3ccc(S(=O)(=O)N4CCCCC4)cc32)CC1` the value was -0.237%; for `Cc1ccccc1-c1nc(CS(=O)(=O)CC(=O)N2CCc3ccccc3C2)c(C)o1`, 0.61%; for `CCOc1ccc(NC(=S)N2CCCCCC2)cc1`, 26.7%.

As to `COc1ccc(-c2csc(Nc3ccccn3)n2)cc1`, the max response was 40.4% (active). For `CCCOc1ccc(Cn2ccnc2)cc1[N+](=O)[O-]` the value was 6.93%.

Take `COc1ccc(C(=O)NCCCN2CCOCC2)cc1Br`: the max response is 0.527%. On to `COc1ccc(N(CC(=O)NCCSCc2cccc(Cl)c2)S(C)(=O)=O)cc1`, for which the max response was 10.3%.

As to `O=C1CCN(CCCc2ccccc2)CCN1CCO`, the max response was -4.59%. Then `C=CCN1C(=O)C2(OCCCO2)c2cccc(Cl)c21`, with 1.84%; and `O=C(NCc1cccc(Cl)c1)C1CCC(=O)N(C2CC2)C1` (stereo not given), with 0.588%.

Regarding `Fc1cc(F)c2nc(N3CCOCC3)sc2c1`, the max response was 36.9% (active). Consider `Cc1ccc(N2C(=O)SC(N(CC(=O)O)c3ccc(C)cc3)C2=O)cc1` (stereo not given), for which the max response is 5.36%. Then `O=C(NCC(=O)N(Cc1cccs1)C(C(=O)NC1CCCCC1)c1ccco1)c1cccs1` (stereo not given), with -2.31%. As to `Cc1ccc(OCCCC(=O)NC(C)c2ccccc2)c(C)c1` (stereo not given), the max response was 6.31%.
